Assay outcomes: PubChem, several laboratories
SENP7 inh: SENP7 protease inhibitors, primary screen, biochemical, luminescence, uHTS; actives 1.5% (n = 330,000); inhibition, % at 5 µM; Sentrin-specific protease 7 (Homo sapiens), Q9BQF6; AID 434973, 2010; recombinant SENP7, Z-RLRGG-aminoluciferin luminescence, 40 min;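 active means inhibition above about 50% at the single test dose, limit read from the data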;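 further: plate controls were DMSO with enzyme for no effect and no enzyme buffer wells for full effect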
Target sequence (Q9BQF6 706-1050 limits assumed): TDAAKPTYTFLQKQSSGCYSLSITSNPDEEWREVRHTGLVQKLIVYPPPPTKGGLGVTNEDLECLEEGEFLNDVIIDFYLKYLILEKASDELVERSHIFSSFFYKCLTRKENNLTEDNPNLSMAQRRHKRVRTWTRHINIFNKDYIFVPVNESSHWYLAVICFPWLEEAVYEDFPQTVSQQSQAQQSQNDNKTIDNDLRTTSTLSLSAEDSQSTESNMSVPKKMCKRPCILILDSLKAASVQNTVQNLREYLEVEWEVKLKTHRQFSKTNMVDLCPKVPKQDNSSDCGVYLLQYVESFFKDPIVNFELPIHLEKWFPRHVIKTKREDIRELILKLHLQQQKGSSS
SENP8 block-1: SENP8 protease inhibitors, primary screen, biochemical, luminescence. purified SENP8, Z-RLRGG-aminoluciferin cleavage. inhibition, % at 10 µM. actives 1.2% (n = 330,000); in the data active means inhibition above about 50%
Target sequence (Q96LD8 whole entry, looked up): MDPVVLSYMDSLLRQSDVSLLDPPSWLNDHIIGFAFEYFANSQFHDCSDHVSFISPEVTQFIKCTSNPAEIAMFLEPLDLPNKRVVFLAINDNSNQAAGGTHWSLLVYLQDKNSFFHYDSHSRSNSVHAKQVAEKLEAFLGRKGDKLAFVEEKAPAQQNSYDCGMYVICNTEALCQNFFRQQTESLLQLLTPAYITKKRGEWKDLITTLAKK
SENP6 inh: SENP6 protease inhibitors, primary screen, biochemical, luminescence, uHTS; Recombinant SENP6 catalytic domain, aminoluciferin luminescence; Sentrin-specific protease 6 (Homo sapiens), Q9GZR1; inhibition, % at 10 µM; actives 1.8% (n = 330,000); AID 2599, 2010;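 active means inhibition above about 50% at the single tested dose, limit read from the data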;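 further: plate controls were DMSO wells with enzyme for no effect and DMSO wells lacking enzyme for full effect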
Platelet DG rel: inhibitors of platelet dense granule secretion, primary screen, cell-based, MLPCN, human platelets; human platelet-rich plasma, SFLLRN dense granule ATP release, luminescence; inhibition, %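 (compounds screened at 7.5 µM in platelet-rich plasma)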; actives 0.22% (n = 300,000);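 active means mean replicate score, as percent of positive control, at or above 50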
SENP8 block-2: human SENP8 protease inhibitors, primary screen, biochemical, fluorescence, Nedd8 protein substrate, uHTS. recombinant SENP8. inhibition, % at 20 µM. actives 0.64% (n = 360,000). AID 602440, 2012; in the data active means inhibition mostly above about 40%, no sharp cut-off; inactive means mostly below about 27%
SENP8 confirm: SENP8 protease inhibitors, retest, confirmation, biochemical, luminescence, single concentration | AID 488912, 2010 | shares compounds with SENP7 inh | inhibition, % at 12.5 µM | Recombinant SENP8, Z-RLRGG-aminoluciferin luminescence, 60 min | actives 40% (n = 6,200);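 active means mean inhibition across replicates above about 50%, limit read from the data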
SENP6 confirm: SENP6 protease inhibitors, confirmation, biochemical, luminescence, single concentration | shares compounds with SENP7 inh | actives 58% (n = 6,200) | inhibition, % at 12.5 µM | recombinant SENP6, Z-RLRGG-aminoluciferin luminescence
SENP7 conf: SENP7 protease inhibitors, retest, confirmation, biochemical, luminescence, single concentration | shares compounds with SENP7 inh | recombinant SENP7, Z-RLRGG-aminoluciferin luminescence, 40 min | inhibition, % at 12.5 µM | actives 69% (n = 6,200)
Casp3 select: caspase-3 protease inhibitors, confirmation, selectivity assay for SENP inhibitor project, biochemical, single concentration; shares compounds with SENP7 inh; purified caspase-3, Z-DEVD-aminoluciferin luminescence, 60 min; inhibition, % at 12.5 µM; actives 60% (n = 6,200);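 active means mean inhibition above about 50%, limit read from the data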;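 further: plate controls were enzyme with DMSO for no effect and wells without caspase-3 for full effect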
SENP luc ctr: interferes with luciferase luminescence in SENP counter-screen | shares compounds with SENP7 inh | Pre-incubated SENP8/Z-RLRGG-aminoluciferin, luciferase luminescence interference | inhibition, % at 12.5 µM | actives 39% (n = 6,200);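 active means mean inhibition above about 50% when retested at one dose, limit read from the data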;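 further: plate controls were DMSO wells with completed reaction for no effect and substrate without enzyme for full effect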
* hit, by the source's call. An excerpt weighted towards active compounds, which were near 2.4% of everything screened.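 How the source made its calls, unless noted: active means mean inhibition above about 50% in the one-dose retest (limit read from the data); inactive means the rest.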

CCOCCSc1n[nH]c(=O)n1CCc1ccccc1 was read as SENP7 inh -10.6, SENP8 block-1 -7.7, SENP6 inh -20.1, Platelet DG rel -4.9 and SENP8 block-2 -0.4.
O=C(Nc1ccc(-n2cnnn2)cc1)c1cn2ccccc2n1 was read as SENP7 inh 32.9, SENP8 block-1 -5.3, SENP6 inh 24.7, Platelet DG rel 6.8 and SENP8 block-2 -66.7.
`O=C(/C=C/c1ccc(Cl)cc1)NC(=S)Nc1ccc(C(=O)O)cc1` gave SENP7 inh 4.1, SENP8 block-1 7.6, SENP6 inh 15.1, Platelet DG rel -4.9 and SENP8 block-2 15.9.
`Cc1c(NS(=O)(=O)c2cccc(C(=O)OCC(=O)c3ccc(Cl)cc3)c2)c(=O)n(-c2ccccc2)n1C` gave SENP8 block-2 9.2.
Screening COC(=O)c1sccc1N/N=C/c1cccc(Oc2ccccc2)c1 returned SENP7 inh 96.9*, SENP8 block-1 94.9*, SENP6 inh 63.1*, Platelet DG rel 10.3, SENP8 block-2 -98.7, SENP8 confirm 30.4, SENP6 confirm 53.2*, SENP7 conf 34.3, Casp3 select 94.2* and SENP luc ctr 9.0.
`C[C@H](CO)N1C[C@H](C)[C@@H](CN(C)S(=O)(=O)c2ccc3ccccc3c2)OCc2cnnn2CCCC1=O` gave SENP8 block-2 -1.9.
`COC(=O)c1[nH]c(C)c(/C(O)=C2\C(=O)C(=O)N(CCN3CCOCC3)C2c2ccc(C)o2)c1C` (stereo not given) gave SENP7 inh 5.1, SENP8 block-1 -5.6, SENP6 inh -4.1, Platelet DG rel 5.7 and SENP8 block-2 25.2.
`CCOC(=O)Nc1ccc(NCc2ccc(F)cc2)nc1N` gave SENP7 inh 47.4, SENP8 block-1 57.7*, SENP6 inh 67.8*, SENP8 block-2 -384.3, SENP8 confirm 8.5, SENP6 confirm 35.6, SENP7 conf 15.6, Casp3 select 3.8 and SENP luc ctr 2.4.
COc1ccc(C(=O)Nc2cc(OC)nc(OC)n2)cc1 was read as SENP7 inh 82.8*, SENP8 block-1 73.9*, SENP6 inh 87.1*, Platelet DG rel 55.5*, SENP8 block-2 31.5, SENP8 confirm 83.2*, SENP6 confirm 83.1*, SENP7 conf 97.2*, Casp3 select 92.1* and SENP luc ctr 84.0*.
`CC1=NN(C(N)=S)C(=O)C1N=Nc1ccccc1` (stereo not given) gave SENP7 inh 52.8*, SENP8 block-1 59.0*, SENP6 inh 71.9*, Platelet DG rel -7.6, SENP8 block-2 22.8, SENP8 confirm 18.9, SENP6 confirm 54.8*, SENP7 conf 14.4, Casp3 select 35.3 and SENP luc ctr 0.4.
`O=C(c1cc(-c2ccc(Br)cc2)on1)N1CCOCC1` gave SENP7 inh 34.2, SENP8 block-1 27.2, SENP6 inh 52.5*, Platelet DG rel -0.1, SENP8 block-2 15.8, SENP8 confirm 24.8, SENP6 confirm 45.6, SENP7 conf 21.4, Casp3 select 35.4 and SENP luc ctr 2.3.
CCCCC(=O)N1CCN(c2nc3ccc(F)cc3s2)CC1 was read as SENP7 inh 81.9*, SENP8 block-1 72.6*, SENP6 inh 84.1*, Platelet DG rel 6.2, SENP8 block-2 1.0, SENP8 confirm 77.8*, SENP6 confirm 74.9*, SENP7 conf 94.6*, Casp3 select 89.0* and SENP luc ctr 48.7.
Screening Cc1noc(C)c1C(=O)Nc1nc2ccc(Cl)cc2s1 returned SENP7 inh 94.0*, SENP8 block-1 94.7*, SENP6 inh 96.2*, Platelet DG rel -13.4, SENP8 block-2 -48.3, SENP8 confirm 92.1*, SENP6 confirm 95.5*, SENP7 conf 101.0*, Casp3 select 93.2* and SENP luc ctr 65.6*.
Cc1ccc(-c2nnc(-c3cccnc3)o2)cc1 was read as SENP7 inh -11.1, SENP8 block-1 -7.8, SENP6 inh -22.4, Platelet DG rel 15.5 and SENP8 block-2 -1.1.
Nc1ccc(-c2nc3ccc(N)cc3o2)cc1 was read as SENP7 inh 61.1*, SENP8 block-1 47.0, SENP6 inh 67.9*, Platelet DG rel 11.7, SENP8 block-2 -422.8, SENP8 confirm 37.7, SENP6 confirm 45.0, SENP7 conf 82.3*, Casp3 select 78.8* and SENP luc ctr 61.9*.
For CC(NC(=O)N1CCN(c2ccccc2F)CC1)c1ccc(F)c(F)c1 (stereo not given) the results were SENP7 inh 9.0, SENP8 block-1 -2.6, SENP6 inh -24.7, Platelet DG rel -6.4 and SENP8 block-2 11.0.
`CC(=O)c1cccc(-c2ccc3c(=O)[nH]c(Nc4ccccc4)cc3c2)c1` gave SENP7 inh 95.0*, SENP8 block-1 96.6*, SENP6 inh 99.4*, Platelet DG rel 7.5, SENP8 block-2 6.3, SENP8 confirm 95.0*, SENP6 confirm 97.4*, SENP7 conf 94.9*, Casp3 select 97.4* and SENP luc ctr 16.4.
CCCOc1ccc(C(=O)N(CC(C)C)c2c(N)n(Cc3ccccc3)c(=O)[nH]c2=O)cc1 was read as SENP7 inh -9.7, SENP8 block-1 -15.2, SENP6 inh -13.3, Platelet DG rel -2.2 and SENP8 block-2 -9.5.
For COc1ccc(N(C(=O)c2cnccn2)C(C(=O)NC2CCCCC2)c2cc(OC)c(OC)c(OC)c2)cc1 (stereo not given) the results were SENP7 inh -5.6, SENP8 block-1 3.5, SENP6 inh -25.8, Platelet DG rel -5.4 and SENP8 block-2 10.3.
Screening Cc1cc(C(=O)Nc2nc3c(s2)CCCC3)no1 returned SENP7 inh 56.3*, SENP8 block-1 18.6, SENP6 inh 62.9*, Platelet DG rel -10.6, SENP8 block-2 9.8, SENP8 confirm 45.5, SENP6 confirm 41.8, SENP7 conf 79.6*, Casp3 select 75.3* and SENP luc ctr 54.5*.
For Cc1c(NC(=O)COc2cccc(Cl)c2Cl)c(=O)n(-c2ccccc2)n1C the results were SENP7 inh -8.2, SENP8 block-1 -12.5, SENP6 inh -22.1, Platelet DG rel -0.3 and SENP8 block-2 12.6.
